# Reference: PubChem BioAssay AID686971 (National Center for Advancing Translational Sciences (NCATS), 2013)
# In all, about 360,000 compounds went through this assay and about 7,500 (2.1%) were called active. Entries that show only a call come without a potency. About 8% were inconclusive and are not listed. Calls follow the shape of the dose curve; as a rule, active = well fitted cell-killing curve with a large enough effect; inconclusive = small, poorly fitted or top-dose-only effect, or effect the other way, or another doubt; inactive = no such curve, though single readings can be large or run the other way. For the sample, actives were picked, then their nearest neighbours and some compounds at random.
# Assay: qHTS for induction of synthetic lethality in tumor cells producing 2HG: qHTS for the HT-1080-IDH1KD cell line
# Settings: HT-1080 IDH1 knockdown viability, ATP luminescence, 48 h; series mostly up to 46.1 µM
# Text: Unbiased genomic sequencing for 22 glioma genomes found recurrent mutation of IDH1 on chromosome 2q33, a gene encoding the cytosolic isoform of IIDH1 associated with the tri-carboxylic acid cycle (TCA) that catalyzes the oxidative decarboxylation of isocitrate, yielding alpha-ketoglutarate and CO2 via NADP+ to NADPH conversion. Subsequent studies confirmed the recurrent IDH mutations in up to 70% of secondary gliomas and in 10% of AML cases. In addition, the somatic mutation of cancer-associated IDH1 is a point mutation resulting in various amino-acid substituents at Arginine132 (IDH1 R132), a key residue found in the enzyme's active site that when mutated, results in the loss-of-function in metabolizing isocitrate but confers a gain-of-function to produce the oncometabolite 2-hydroxyglutarate (2HG). This in effect defines IDH1 as an oncogene and provides an extraordinary opportunity to discover chemical probes against mutant IDH1 that may translate into much needed new therapies for glioma and AML patients.
# This assay aims to perform a synthetic-lethal screen for chemical probes specific for 2HG-producing tumor cells using matched paired cell lines (1) HT-1080-NT fibrosarcoma cell line that overproduces 2HG and (2) HT-1080-IDH1KD cell line which has IDH1 expression knocked-down. Desirable compounds are toxic to the NT fibrosarcoma cell line but not to the IDH1KD cell line. The data in this AID corresponds to the results of the qHTS against the HT-1080 IDH1KD cell line.
# [1] Dang L, Jin S, Su SM. IDH mutations in glioma and acute myeloid leukemia. Trends of Mol Med. 2010; 16(9): 387-97.
# [2] Dang L et al. Cancer-associated IDH1 mutations produce 2-hydroxyglutarate. Nature. 2010; 465(7300):966.
# Molecular Libraries Probe Production Centers Network [MLPCN]
# NIH Chemical Genomics Center [NCGC]
# Assay Submitter (PI): Lenny Dang Ph.D., Agios Pharmaceuticals
# Suspensions of trypsinized HT-1080-IDH1KD cells were dispensed into white, tissue culture-treated, solid 1536-well plates at 5uL/well (750 cells/well final concentration) in RPMI medium supplemented with 5% FBS. Plates were incubated at 37 degrees C for 2 hours, after which 23 nL of compounds or DMSO were delivered to each well using a pin tool. Plates were then incubated at 37 degrees C for an additional 48 hours. CellTiter-Glo viability reagent (Promega) was dispensed into wells (2.5uL/well) and incubated at room temperature for 10 minutes. The plates were measured on a PerkinElmer ViewLux plate reader for luminescent signal (clear filter, 1 sec exp.). DMSO-treated control wells and media-only (no cells) control wells were used to normalize %Activity of identified toxic compounds; DMSO-treated wells corresponded to 0%Activity (100% viability), while media-only controls were used to normalize 100%Activity (0% viability). To minimize variability between cell lines, both HT-1080-NT and HT-1080-IDH1KD lines were dispensed and treated with identical compound series in single batches.
# Concentration-response curves were fitted to the signals arising from the resulting luminescence. The concentration-effect curves were then classified based on curve quality (r2), response magnitude and degree of measured activity, and compounds were subsequently categorized based on their curve class.
# Potency is read from the fitted curve at half-maximal effect.
row,SMILES,Potency
1,CCOc1cc(/C=C(\C#N)c2nc(-c3cccs3)c(NC(C)=O)s2)ccc1O,2.91 µM (active)
2,CSc1ncnc2c1ncn2CCCNCc1ccco1,inactive
3,CCCNC(=O)c1cc(C2CCCN(C(=O)c3ccc4c(c3)CCO4)C2)on1 (stereo unspecified),inactive
4,COc1cc(/C=N/NC(=O)Nc2ccccc2)ccc1OCCOc1ccccc1C,7.08 µM (active)
5,Cc1onc(-c2ccccc2Cl)c1C(=O)OCc1nnc(-c2ccccc2)o1,inactive
6,O=C(c1ccc(CS(=O)Cc2ccccc2Cl)o1)N1CCN(c2ccccc2)CC1 (stereo unspecified),inactive
7,OC[C@H]1O[C@@H](c2nc(-c3nc(-c4ccc(F)cc4)no3)cs2)[C@H](O)[C@@H](O)[C@H]1O,inactive
8,O=C(O)CCn1cc(/C=C/C(=O)c2ccc(Cl)cc2)c(-c2cccc(Br)c2)n1,23.1 µM (active)
9,O=C(/C=C/c1ccc(N2CCOCC2)cc1)c1ccccc1,inactive
10,CN(C)CCNC(=O)c1ccc(Cl)c2cc3ccccc3nc12,10.3 µM (active)
11,COc1cccc(-c2cnc3c(NC(C)=O)cc(-c4cc(F)ccc4OC)cn23)c1,9.2 µM (active)
12,Cc1ccc(C)c(NC(=S)NNC(=S)Nc2ccc(C(C)C)cc2)c1,23.1 µM (active)
13,CC1(C(=O)NS(=O)(=O)c2ccccc2)CCN1C(=O)c1ccccc1 (stereo unspecified),inactive
14,Clc1ccc(-c2cc(-c3ccccn3)on2)c(Cl)c1,inactive
15,COc1ccc(-c2nn(-c3ccccc3)cc2C(=O)Nc2nccs2)cc1OC,inactive
16,CCc1nc(C)cn1S(=O)(=O)c1cc(OC)c(C)cc1C,inactive
17,O=C(CSc1ncn[nH]1)Nc1nc2c(F)c(F)c(F)cc2s1,inactive
18,COc1cccc(/C=C/c2ccc3ccccc3n2)c1OC(C)=O,11.6 µM (active)
19,CCCCCc1c(C)nc(N2CCN(Cc3ccc4c(c3)OCO4)CC2)[nH]c1=O,inactive
20,Cc1ccc(Cc2c(-c3ccco3)nc3ccc(Cl)cn23)cc1,16.4 µM (active)
21,COc1ccc(-n2cc(CN(C)Cc3n[nH]c(=O)[nH]3)c(-c3cccc(F)c3)n2)cc1,inactive
22,C[C@H](CO)N1C[C@H](C)[C@@H](CN(C)S(=O)(=O)c2ccc(Oc3ccccc3)cc2)OCc2cn(nn2)CCCC1=O,inactive
23,CC1CN(C(=O)c2cccc(NS(=O)(=O)c3ccc(Br)cc3)c2)CC(C)O1 (stereo unspecified),inactive
24,O=S1(=O)CCN(C2CCCCCCCCCCC2)CC1,inactive

row,SMILES,Potency
1,CC(=O)NC(c1ccccc1)c1nc(-c2cccc(C(C)C)c2)cs1 (stereo unspecified),inactive
2,Cc1cc(C(=O)CCl)c(C)n1CC1COc2ccccc2O1 (stereo unspecified),14.6 µM (active)
3,O=C(Nc1ccc(F)cc1)Nc1nnc([C@H]2C[C@H](O)[C@@H](CO)O2)s1,inactive
4,CCCCCCN1CCN(C2CN(Cc3cn(Cc4ccc(F)cc4)nn3)S(=O)(=O)C2)CC1 (stereo unspecified),inactive
5,COc1ccccc1-c1cc(NC(C)=O)c2ncc(-c3ccc(F)cc3)n2c1,inactive
6,Cc1ccc(S(=O)(=O)N2CCN(c3ncnc4ccccc34)CC2)cc1,inactive
7,CCC(=O)N1CCCC1(C)C(=O)Nc1ccc2c(c1)CCN2C(C)=O (stereo unspecified),inactive
8,COC(=O)[C@@]1(Cc2ccc(F)cc2)[C@H]2c3cc(C(=O)N4CCCC4)n(Cc4ccc(OC(F)(F)F)cc4)c3C[C@H]2CN1C(=O)c1ccccc1,23.1 µM (active)
9,C[C@@H]1Cn2cnc(C(=O)Nc3ccc(CNC(=O)OC(C)(C)C)cc3)c2C(=O)N1,inactive
10,Cn1c(=O)c2cc(NC(=O)NCCc3cccs3)ccc2n1Cc1cccc(C(F)(F)F)c1,inactive
11,Cc1ccc(C(=O)Nc2nc3ccc(Cl)cc3s2)o1,inactive
12,O=C(NCc1ccc(F)cc1)c1cc(C2CCCCN2C(=O)c2cccs2)on1 (stereo unspecified),inactive
13,CCCCCn1nnnc1C1c2ccccc2C(=O)N1Cc1ccco1 (stereo unspecified),inactive
14,CCCNC(=O)c1cc2c(c(-c3cccc(-c4ccc(C#N)cc4)c3)n1)[C@@H](CCO)N(C(=O)CC)C2,inactive
15,CN(NC(=O)c1ccccc1F)c1nc(C(F)(F)F)nc2ccccc12,0.206 µM (active)
16,COc1ccc(C(=O)Nc2ccccc2C(=O)N2CCN(c3ccccc3)CC2)cc1,inactive
17,Cc1ccc(S(=O)(=O)N(C)C2(C)CCS(=O)(=O)C2)cc1 (stereo unspecified),inactive
18,Clc1ccc(-c2cccc3nccn23)cc1,inactive
19,Cc1cc(S(=O)(=O)Nc2ccc(C(=O)NCC(c3ccco3)N3CCCC3)cc2)ccc1F (stereo unspecified),inactive
20,COc1ccc(-n2cc(CNC3CCOCC3)c(-c3cccc(F)c3)n2)cc1,18.4 µM (active)
21,COc1cccc(C(O)c2nc(-c3ccc(C)c(C)c3)cs2)c1 (stereo unspecified),inactive
22,Cc1nnnn1/C(=C\c1ccccc1)C(=O)OCC(=O)N1CC2(C)CC1CC(C)(C)C2 (stereo unspecified),14.6 µM (active)
23,CC1(c2ccccc2)NC(=O)N(CC(=O)Nc2cc(Cl)ccc2N2CCOCC2)C1=O (stereo unspecified),inactive
24,O=S1(=O)CC(N2CCC(Cc3ccccc3)CC2)CN1Cc1ccccc1 (stereo unspecified),inactive

row,SMILES,Potency
1,CCC(C)CN1C(=O)CN(S(C)(=O)=O)CC1(C)C(=O)Nc1ccc2c(c1)OCCO2 (stereo unspecified),inactive
2,O=S1(=O)CC(N2CCN(Cc3ccccc3F)CC2)CN1Cc1cn(Cc2cccc(C(F)(F)F)c2)nn1 (stereo unspecified),inactive
3,O=C(CCCOc1ccc(Cl)cc1Cl)NNC(=O)C1CCC1,inactive
4,Cc1cccc(S(=O)(=O)N(C)C[C@@H]2OCc3cnnn3CCCC(=O)N([C@H](C)CO)C[C@@H]2C)c1,inactive
5,COc1cccc(NC(=O)Nc2ccc(F)cc2)c1,inactive
6,COc1ccc(-c2nnc(NC(=O)CS(=O)(=O)c3ccc(Cl)cc3)o2)c(OC)c1,inactive
7,CN1CCN(c2ccncc2S(=O)(=O)N2CCCC2)CC1,inactive
8,CC(=O)c1nn(-c2ccccc2)c(=Nc2ccccc2)cc1C,inactive
9,CC(=O)c1ccc(Nc2nc(C(N)c3ccccc3Cl)cs2)cc1 (stereo unspecified),inactive
10,COCC1CCCCN1C(=O)c1cc(COc2ccc(C)c(C)c2)on1 (stereo unspecified),inactive
11,CCN1CCN(CC(=O)Nc2sc3c(c2C#N)CCC3)CC1,inactive
12,O=C(NCCC1CCCCN1S(=O)(=O)c1ccc(F)cc1)C(=O)NC1CC1 (stereo unspecified),inactive
13,O=C(NCc1cccnc1)c1ccc2nc([C@@H]3O[C@H](CO)[C@H](O)[C@H](O)[C@H]3O)[nH]c2c1,inactive
14,Cn1c(=O)c([N+](=O)[O-])c(Oc2ccccc2)c2ccccc21,23.1 µM (active)
15,O=C(c1snnc1-c1ccccc1)N1CCOCC1,inactive
16,COc1cc(OC)cc(C2=Cc3ccccc3C(CC(=O)c3ccco3)N2c2ccc(-c3cnc(OC)nc3)cc2)c1 (stereo unspecified),inactive
17,CCN(CC)CCOCCOc1ccc(Cl)c2ccccc12,inactive
18,COc1cccc(/C=N/Nc2ccc(S(=O)(=O)Nc3ccccc3C(=O)O)cc2[N+](=O)[O-])c1O,inactive
19,O=C(NNC(=O)c1ccccc1O)c1ccccc1O,9.2 µM (active)
20,C=CC(=O)OCCOCCOCCOCCOC(=O)C=C,23.1 µM (active)
21,Cc1c(C(=O)Nc2ccccn2)oc2ccc(Br)cc12,inactive
22,CN(C)CCN1CCN(c2cc(-c3cccc(Cl)c3)nc3ccnn23)CC1,inactive
23,CCC(C(=O)OCC(=O)Nc1ccc(C(=O)Nc2ccc(OC)cc2)cc1)c1ccccc1 (stereo unspecified),25.9 µM (active)
24,COc1ccc(C(=O)N[C@H](C(=O)NCc2ccccc2)C(C)C)cc1,inactive

row,SMILES,Potency
1,Cc1cc(Br)ccc1NC(=O)CCCOc1cc(=O)n(C)c2ccccc12,inactive
2,CC(=O)Nc1ccc(S(=O)(=O)N(C)c2nc3ccccc3nc2Cl)cc1,inactive
3,O=C(NCc1nnnn1-c1ccc(Cl)cc1)c1ccc2c(c1)OCO2,inactive
4,O=C(NCc1ccco1)c1cccc(-c2ccc3nncn3c2)c1,inactive
5,CCCC/C=C/c1cccc2nncn12,inactive
6,COc1ccc(NC(=O)CN(C)C(=O)c2cc(C)oc2C)cc1,inactive
7,COc1ccc(C(O)c2nc(-c3ccc(OC)nc3)cs2)cc1 (stereo unspecified),inactive
8,CC1(C(=O)NS(=O)(=O)c2cccc(OC(F)F)c2)CCN1C(=O)C1CC1 (stereo unspecified),inactive
9,O=[N+]([O-])c1ccccc1/C=C/CN1CCCC(CO)C1 (stereo unspecified),inactive
10,Cc1c(C(=O)NCc2ccc(C#N)cc2)sc(=O)n1Cc1ccc(C(=O)N(C)C)cc1,inactive
11,CC(=O)Oc1ccc2c(c1)C(=O)c1ccccc1C2=O,inactive
12,CCOc1ccc(CCN2C(=O)C(=O)N([C@@H](CC(C)C)CN3CCC[C@H]3CN3C(=O)C(=O)NC[C@@H]3Cc3ccccc3)C[C@@H]2CC(C)C)cc1,inactive
13,O=C(Nc1cccc2ccccc12)c1[nH]c(-c2ccccc2)c2c1C(=O)N(C1CC1)C2=O,inactive
14,Cn1cc([N+](=O)[O-])c(C(=O)Nc2ccc3c(c2)OCCO3)n1,11.2 µM (active)
15,CC1(C(=O)NCc2ccc3c(c2)OCO3)CCN1C(=O)Cc1cccs1 (stereo unspecified),inactive
16,CCOC(=O)c1ccc(NC(=O)c2nc[nH]c2C(=O)NCc2ccccc2)cc1,inactive
17,CCN(CC)CCn1c2ccc(Cl)cc2c2nc(C)sc21,inactive
18,CN1OC[C@@H]2CN(C(=O)c3cccnc3)[C@H](c3ccc(N4CCCCC4)cc3)C[C@@H]21,inactive
19,O=C(NN=Cc1ccc2c(c1)CCC2)c1ccccc1O,inactive
20,C/C(=N/Nc1ccc(Cl)cc1)c1cnnc(-c2ccccc2)n1,inactive
21,CCCCN1C(=O)C(CC(=O)NCc2cccs2)CC(C(=O)N2CCCCCC2)=C1C (stereo unspecified),inactive
22,Cc1ccc(S(=O)(=O)N2CCC(C(=O)NCCC3=CCCCC3)CC2)cc1C,inactive
23,CC1=C/C(=N\OS(=O)(=O)c2ccccc2)C=CC1=O,20 µM (active)
24,Cc1cc(Cl)ccc1-c1nc(NCCN(C)C)nc2ccsc12,23.1 µM (active)
